In PubChem BioAssay (Tox21) one finds Potency data, which are given here for 42 molecules.

Several values for one entry are separate records, joined by “and”; a condition that tells them apart may be missing. Identical values can stand only once. Records with an inconclusive call do not appear. Some compounds were tested as several samples or in several runs, with calls that do not always agree. Activity calls are given as the source filed them. Calls follow the shape of the dose curve; as a rule, active = well fitted curve in the direction sought with a large enough effect in the repeat runs; inconclusive = weak or mixed curves; inactive = no such curve, though single readings can be large; an effect the other way counts as inactive or inconclusive.

Experiment [1] concerns the target Cytochrome P450 1A2 (Homo sapiens) (UniProt P05177). The experiment can be described thus: Cytochrome P450 Family 1 Subfamily A Member 2 (CYP1A2) small molecule antagonists: luciferase reporter qHTS assay (AID 1671199). The procedure, abridged: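 Compounds were incubated with CYP1A2 and a luminogenic proluciferin substrate for 10 min at room temperature before the reaction was started with NADPH regeneration solution. After 1 h, detection reagent was added and light output, proportional to CYP activity, was recorded.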

The target in experiment [2] is Voltage-gated inwardly rectifying potassium channel KCNH2 (Homo sapiens) (UniProt Q12809). The experiment can be described thus: Human Ether-a-go-go-Related Gene (hERG) channel small molecule antagonists: fluorescence cell-based qHTS assay (AID 1671200). The procedure, abridged:
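In this thallium-flux screen, overnight-cultured U2OS cells bearing the channel are dye-loaded in darkness for an hour, rested 10 min at room temperature, and then monitored kinetically at 480/540 nm for two minutes post-stimulus.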
A general note: Block of hERG is tested as a sign of cardiac risk.

Experiment [3] has as its target Cytochrome P450 3A4 (Homo sapiens) (UniProt P08684). The experiment can be described thus: Cytochrome P450 Family 3 Subfamily A Member 4 (CYP3A4) small molecule antagonists: luciferase reporter qHTS assay (AID 1671201). Summed up:
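CYP3A4 activity was followed with a P450-Glo proluciferin substrate. Test compounds in DMSO were preincubated 10 min; NADPH regeneration then ran 1 h, and light output was read 20 min after detection reagent.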
Also: nearly all actives have a fitted effect of over 50% in size.
Potency is read from the fitted curve at half-maximal effect.

Sequence of Cytochrome P450 3A4 (Homo sapiens) (P08684 whole entry, looked up): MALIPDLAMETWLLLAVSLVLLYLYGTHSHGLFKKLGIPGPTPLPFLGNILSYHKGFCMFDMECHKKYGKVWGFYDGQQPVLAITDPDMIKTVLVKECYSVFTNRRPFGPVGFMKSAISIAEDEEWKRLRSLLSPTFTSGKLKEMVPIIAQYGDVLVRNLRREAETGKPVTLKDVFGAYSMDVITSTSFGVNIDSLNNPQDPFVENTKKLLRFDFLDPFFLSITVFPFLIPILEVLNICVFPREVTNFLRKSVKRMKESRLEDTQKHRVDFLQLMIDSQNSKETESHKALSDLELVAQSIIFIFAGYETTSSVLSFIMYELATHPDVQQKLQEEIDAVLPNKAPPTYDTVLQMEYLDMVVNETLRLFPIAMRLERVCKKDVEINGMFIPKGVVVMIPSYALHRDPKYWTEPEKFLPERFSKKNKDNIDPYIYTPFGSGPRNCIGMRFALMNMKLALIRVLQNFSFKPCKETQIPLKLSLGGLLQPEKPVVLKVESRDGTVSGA
Sequence of Voltage-gated inwardly rectifying potassium channel KCNH2 (Homo sapiens) (Q12809 whole entry, looked up): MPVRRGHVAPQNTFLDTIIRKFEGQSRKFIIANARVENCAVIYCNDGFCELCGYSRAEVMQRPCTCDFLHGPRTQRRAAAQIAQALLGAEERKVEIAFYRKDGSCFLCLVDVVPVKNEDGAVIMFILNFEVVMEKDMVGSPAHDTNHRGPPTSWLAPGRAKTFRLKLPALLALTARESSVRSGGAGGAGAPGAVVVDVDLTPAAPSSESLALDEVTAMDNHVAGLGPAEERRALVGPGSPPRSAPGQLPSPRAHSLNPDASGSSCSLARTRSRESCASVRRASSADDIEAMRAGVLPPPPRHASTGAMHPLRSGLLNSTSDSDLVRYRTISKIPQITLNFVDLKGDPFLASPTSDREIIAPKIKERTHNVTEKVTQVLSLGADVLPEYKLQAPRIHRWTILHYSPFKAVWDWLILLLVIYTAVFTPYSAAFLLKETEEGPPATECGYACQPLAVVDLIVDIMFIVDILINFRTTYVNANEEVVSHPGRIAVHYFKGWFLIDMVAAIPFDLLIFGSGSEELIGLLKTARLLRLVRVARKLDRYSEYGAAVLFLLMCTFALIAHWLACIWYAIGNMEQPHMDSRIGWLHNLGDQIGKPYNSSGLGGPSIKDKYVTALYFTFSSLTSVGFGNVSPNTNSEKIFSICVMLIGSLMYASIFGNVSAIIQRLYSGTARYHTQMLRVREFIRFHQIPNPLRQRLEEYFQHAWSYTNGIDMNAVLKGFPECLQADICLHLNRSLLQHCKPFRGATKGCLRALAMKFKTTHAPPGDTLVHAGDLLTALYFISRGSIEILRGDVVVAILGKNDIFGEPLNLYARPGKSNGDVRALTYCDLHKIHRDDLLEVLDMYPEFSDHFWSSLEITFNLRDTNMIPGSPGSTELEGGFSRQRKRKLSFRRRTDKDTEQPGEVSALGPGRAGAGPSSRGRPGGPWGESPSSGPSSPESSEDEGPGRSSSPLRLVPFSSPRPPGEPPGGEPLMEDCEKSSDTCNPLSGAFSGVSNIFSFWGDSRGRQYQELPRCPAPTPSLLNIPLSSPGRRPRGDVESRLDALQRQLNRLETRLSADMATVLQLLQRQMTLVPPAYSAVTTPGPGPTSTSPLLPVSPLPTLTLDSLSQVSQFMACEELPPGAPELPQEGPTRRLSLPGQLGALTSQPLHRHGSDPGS
Sequence of Cytochrome P450 1A2 (Homo sapiens) (P05177 whole entry, looked up): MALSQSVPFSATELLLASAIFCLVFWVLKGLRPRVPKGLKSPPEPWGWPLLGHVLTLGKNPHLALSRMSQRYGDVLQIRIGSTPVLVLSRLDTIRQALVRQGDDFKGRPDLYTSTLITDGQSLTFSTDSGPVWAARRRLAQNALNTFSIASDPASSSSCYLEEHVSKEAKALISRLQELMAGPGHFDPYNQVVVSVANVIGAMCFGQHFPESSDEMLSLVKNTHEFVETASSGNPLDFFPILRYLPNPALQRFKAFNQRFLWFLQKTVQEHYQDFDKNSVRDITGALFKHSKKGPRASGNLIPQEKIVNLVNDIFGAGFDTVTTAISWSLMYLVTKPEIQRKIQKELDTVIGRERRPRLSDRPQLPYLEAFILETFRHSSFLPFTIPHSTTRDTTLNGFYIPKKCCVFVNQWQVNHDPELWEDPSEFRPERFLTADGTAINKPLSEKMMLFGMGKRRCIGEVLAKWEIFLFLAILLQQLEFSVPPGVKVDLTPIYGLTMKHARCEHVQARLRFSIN

For the molecule `C=CC(=O)OCCn1c(=O)n(CCOC(=O)C=C)c(=O)n(CCOC(=O)C=C)c1=O`, the Potency in experiment [1] is 39.9 µM (active); in experiment [3] it was 0.2 µM (active). Also, the Potency entry in experiment [2] was “inactive”.
In the same order, the values of `CC(C)=CCOc1ccc(/C=C/C(=O)c2ccc(OCC=C(C)C)cc2OCC(=O)O)cc1` are “inactive”, “inactive” and “inactive”.
In the same order, the values of `Cc1nc(-c2ccc3c(c2)CCN(CCC2CCC(NC(=O)/C=C/c4ccc(F)cc4)CC2)CC3)no1` (configuration not stated) are “inactive”, “inactive” and 0.873 µM (active).
In the same order, the values of `NNc1nc(-c2ccccc2)cs1` are 0.651 µM (active), 5.8 µM (active) and “inactive”.
On to `O=C(Nc1cccc(C(F)(F)F)c1)c1cc(Br)cc(Br)c1O`, for which the Potency was 56.4 µM (active) in experiment [1] and 22.4 µM (active) in experiment [3]. The Potency entry in experiment [2] is “inactive”.
Consider `O=[N+]([O-])c1ccccc1Nc1ccccc1`, for which the Potency in experiment [1] is 5 µM (active); in experiment [2] it was 54.6 µM (active). The Potency result in experiment [3] is “inactive”.
As for `CC1(C)CCC(C)(C)c2cc(C(=O)Nc3ccc(C(=O)O)cc3)ccc21`, the Potency entry in experiment [1] and in experiment [3] was “inactive” in each case.
For `CC(C)(C)C1CCC(CC2=C(O)c3ccccc3C(=O)C2=O)CC1` (configuration not stated), the Potency result in experiment [1], in experiment [2] and in experiment [3] was “inactive” in each case.
For the molecule `O=C1c2ccccc2Cc2ccccc21`, the Potency in experiment [1] is 0.452 µM (active); in experiment [3] it was 22.6 µM (active).
For `O=C1c2c(O)ccc(Nc3ccc(CCO)cc3)c2C(=O)c2c([N+](=O)[O-])ccc(O)c21` the same measures were 31.7 µM (active) and 31.7 µM (active).
Regarding `CCCCCOC(=O)CCCC`, the Potency result in experiment [1], in experiment [2] and in experiment [3] was “inactive” each time.
For `O=c1[nH]sc2ccccc12`, the Potency was 31.7 µM (active) in experiment [1], 49 µM (active) in experiment [2] and 39.9 µM (active) in experiment [3].
In the same order, the values of `CC[C@H]1O[C@]2(CC[C@@H]1C)C[C@@H]1C[C@@H](C/C=C(\C)C[C@@H](C)/C=C/C=C3\CO[C@@H]4[C@H](O)C(C)=C[C@@H](C(=O)O1)[C@]34O)O2` are “inactive”, “inactive” and 5.59 µM (active).
For `C[C@]12CCC(=O)C=C1CC[C@@H]1[C@@H]2[C@@H](O)C[C@@]2(C)[C@H]1CC[C@]2(O)C(=O)COC(=O)CCC(=O)O` the same measures were “inactive”, “inactive” and “inactive”.
For the molecule `CC(=O)OCC(C)OC(C)=O` (configuration not stated), the Potency result in experiment [1], in experiment [2] and in experiment [3] was “inactive” in each case.
Turning to `O=C(Oc1cccc2cccnc12)c1ccccc1`, the Potency in experiment [1] was 17.4 µM (active). The Potency result in experiment [2] and in experiment [3] was “inactive” in each case.
Consider `CC(C)CCCCCCCCCCCCCCC(=O)O`, for which the Potency result in experiment [1], in experiment [2] and in experiment [3] was “inactive” in each case.
On to `CCc1cc(SCc2sc(-c3ccc(C(F)(F)F)cc3)nc2CN2CCN(c3ccc(OC)cc3)CC2)ccc1OCC(=O)O`, for which the Potency entry in experiment [1] was “inactive”. Moreover, the Potency in experiment [3] is 11.2 µM (active).
For the molecule `CN(C)[C@@H]1C(=O)C(C(N)=O)=C(O)[C@@]2(O)C(=O)C3=C(O)c4c(O)cccc4C[C@H]3C[C@@H]12`, the Potency entry in experiment [1], in experiment [2] and in experiment [3] was “inactive” each time.
`C=C(C)C(=O)OCC[N+](C)(C)C`: the Potency in experiment [1] is 15.8 µM (active). Besides, the Potency entry in experiment [2] and in experiment [3] was “inactive” throughout.
In the case of `CCCCN1C(=O)[C@@H]([C@H](O)C2CCCCC2)NC(=O)C12CCN(Cc1ccc(Oc3ccc(C(=O)O)cc3)cc1)CC2`, the Potency entry in experiment [1] is “inactive”. Besides, the values for the Potency in experiment [2] and in experiment [3] were 19.5 µM (active) and 17.8 µM (active), respectively.
On to `Cc1cc(CCN2CCN(c3nsc4ccccc34)CC2)cc2c1NC(=O)CC2(C)C`, for which the Potency in experiment [1] is 35.6 µM (active); in experiment [3], 17.8 µM (active).
Regarding `CCCCCCCCS(=O)C(C)Cc1ccc2c(c1)OCO2` (configuration not stated), the Potency in experiment [1] is 28.8 µM (active); in experiment [2], 35.4 µM (active); in experiment [3] it was 5.75 µM (active).
With `CCCCCCOC(=O)c1ccc(O)cc1`, the Potency is 11.3 µM (active) and 8.94 µM (active) in experiment [1]; 79.8 µM (active) and inactive in experiment [3].
`NNc1nc(-c2ccc([N+](=O)[O-])cc2)cs1`: the Potency in experiment [1] is 3.99 µM (active); in experiment [2] it was 19.5 µM (active); in experiment [3] it was 5.03 µM (active).
For `Cc1cccc(S(=O)(=O)O)c1C` the same measures were “inactive”, “inactive” and “inactive”.
In the same order, the values of `CSc1ccc(/C=C2/C(C)=C(CC(=O)O)c3cc(F)ccc32)cc1` are 15.5 µM (active), “inactive” and “inactive”.
Turning to `COc1c(C)c2c(c(O)c1C/C=C(\C)CCC(=O)O)C(=O)OC2`, the Potency result in experiment [1], in experiment [2] and in experiment [3] was “inactive” each time.
Consider `CCCCCCCC[P+](CCCCCCCC)(CCCCCCCC)CCCCCCCC`, for which the Potency in experiment [1] is 39.7 µM (active); in experiment [2], 0.154 µM (active); in experiment [3], 0.445 µM (active).
For `CC(C)(C)C(=O)OCOC(=O)C1N2C(=O)CC2S(=O)(=O)C1(C)C` (configuration not stated), the Potency entry in experiment [1], in experiment [2] and in experiment [3] was “inactive” each time.
As to `CO[Si](CCCNc1ccccc1)(OC)OC`, the Potency result in experiment [1] and in experiment [2] was “inactive” in each case. The Potency in experiment [3] is 25.2 µM (active).
With `Nc1ccc2c3c(cccc13)-c1ccccc1-2`, the Potency was 0.128 µM (active) in experiment [1] and 18 µM (active) in experiment [3]. Besides, in experiment [2], the Potency entry was “inactive”.
In the same order, the values of `CNc1ccc(O)cc1` are 63.2 µM (active), 25.1 µM (active) and “inactive”.
`Cc1cccc2c1cc1ccc3cccc4ccc2c1c34`: the Potency in experiment [1] is 0.205 µM (active). Besides, the Potency entry in experiment [2] and in experiment [3] was “inactive” in each case.
`CN(C)c1ccc(SC#N)cc1`: the Potency in experiment [1] is 5.64 µM (active). Besides, the Potency result in experiment [2] and in experiment [3] was “inactive” each time.
Turning to `O=S1(=O)CC(Cl)(Cl)C(Cl)(Cl)C1`, the values for the Potency in experiment [1] and in experiment [3] were 22.4 µM (active) and 25.2 µM (active), respectively. Besides, the Potency result in experiment [2] was “inactive”.
Take `CN(C)c1ccc(C2(c3ccc(N(C)C)cc3)OC(=O)c3cc(N(C)C)ccc32)cc1`: the Potency result in experiment [1] and in experiment [2] was “inactive” throughout. Further, in experiment [3], the Potency is 2 µM (active).
Take `CCOc1ccc2nc3cc(N)ccc3c(N)c2c1`: in experiment [1], the Potency was 0.871 µM (active). In addition, the Potency entry in experiment [2] and in experiment [3] was “inactive” each time.
As to `NC(=O)C1(N2CCCCC2)CCN(CCCN2c3ccccc3CCc3ccc(Cl)cc32)CC1`, the Potency entry in experiment [1] and in experiment [3] was “inactive” in each case. Besides, the Potency in experiment [2] is 1.34 µM (active).
On to `CCC1OCC(COc2ccc(Oc3ccccc3)cc2)O1` (configuration not stated), for which the Potency in experiment [1] was 25.2 µM (active). Besides, the Potency result in experiment [3] was “inactive”.
As to `C=CC(=O)OCC(CO)(COCC(COC(=O)C=C)(COC(=O)C=C)COC(=O)C=C)COC(=O)C=C`, the Potency result in experiment [1] was “inactive”. Also, in experiment [3], the Potency was 0.395 µM (active).
In the case of `C/C=C(\C)C(=O)OCc1ccccc1`, the Potency in experiment [1] is 35.6 µM (active). Besides, the Potency result in experiment [3] is “inactive”.
